KCNQ2 enhance – potentiators of rat KCNQ2 potassium channel. AID 2239, 2010. actives 0.54% (n = 310,000). CHO-K1 KCNQ2, FluxOR thallium flux fluorescence; active compounds read high. B-score at 10 µM;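 active means fluorescence ratio B-score at least 3 SD of library B-scores, with initial fluorescence B-score within 3 of them, cut at about 5.3 in these data; same plate scores as AID 2156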;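 further: B-score of peak minus minimum over baseline fluorescence ratio after K+ and Tl+ stimulus; positive B-score means potentiation of KCNQ2 with more thallium influx and brighter signal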
Target sequence (O88943 whole entry, looked up): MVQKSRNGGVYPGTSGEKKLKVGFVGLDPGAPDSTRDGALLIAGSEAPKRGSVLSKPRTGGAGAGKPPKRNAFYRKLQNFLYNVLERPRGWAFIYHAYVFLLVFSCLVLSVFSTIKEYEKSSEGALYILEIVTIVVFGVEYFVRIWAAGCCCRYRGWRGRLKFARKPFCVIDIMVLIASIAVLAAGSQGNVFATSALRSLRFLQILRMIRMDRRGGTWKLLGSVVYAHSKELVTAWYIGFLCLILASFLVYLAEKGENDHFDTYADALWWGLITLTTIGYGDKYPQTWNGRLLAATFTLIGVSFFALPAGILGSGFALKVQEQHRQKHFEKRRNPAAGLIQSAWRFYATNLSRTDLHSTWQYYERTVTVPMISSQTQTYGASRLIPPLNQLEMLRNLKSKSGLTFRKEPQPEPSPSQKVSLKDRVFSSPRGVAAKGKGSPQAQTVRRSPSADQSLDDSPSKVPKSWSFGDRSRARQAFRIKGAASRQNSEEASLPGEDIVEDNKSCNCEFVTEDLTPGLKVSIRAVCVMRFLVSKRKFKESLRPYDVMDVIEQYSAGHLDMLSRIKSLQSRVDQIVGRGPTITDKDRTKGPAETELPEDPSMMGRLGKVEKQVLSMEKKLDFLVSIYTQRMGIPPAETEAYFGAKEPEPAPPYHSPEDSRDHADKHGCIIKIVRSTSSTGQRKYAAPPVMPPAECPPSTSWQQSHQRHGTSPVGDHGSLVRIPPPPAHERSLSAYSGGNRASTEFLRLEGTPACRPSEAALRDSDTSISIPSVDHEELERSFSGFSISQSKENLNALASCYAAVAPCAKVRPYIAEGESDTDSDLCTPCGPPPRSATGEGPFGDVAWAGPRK
KCNQ2 block – rat KCNQ2 potassium channel inhibitors, primary screen, cell-based, CHO-K1, FluxOR thallium flux, B-score | B-score at 10 µM | actives 1.1% (n = 310,000) | 20 min; active compounds read low | AID 2156, 2009;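 active means fluorescence ratio B-score at most minus 3 library SDs, with starting brightness B-score within 2 library SDs, cut at about -5.5 in these data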
Kir21 confirm – mouse Kir2.1 channel blockers, retest, confirmation, cell-based, FluxOR thallium flux, duplicate; Kir2.1-expressing cells, FluxOR thallium flux fluorescence; active compounds read low; AID 2032, 2009; actives 41% (n = 2,300); shares compounds with KCNQ2 enhance; Tl flux remaining, % of negative control (active compounds read low), % at 10 µM;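 active means Primary-screen hit whose thallium flux fell at least 3 control SD below untreated wells in both duplicates, with normal baseline fluorescence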
HEK293 ctr – parental HEK293 activity in Kir2.1 inhibitor counter-screen | actives 19% (n = 2,300) | shares compounds with KCNQ2 enhance | parental HEK293 cells, FluxOR thallium flux fluorescence; 0% = unstimulated blank wells | FluxOR signal as % of negative control (100 = no effect), % at 10 µM;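 active means dye signal at least 3 control SD above or below untreated wells in both duplicates, raw fluorescence within 3, either direction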;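 further: percent is based on the flux ratio of peak minus minimum fluorescence over baseline F0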
CHO-K1 Tl ctr – nonspecific thallium flux increase in parental CHO-K1, confirmation, counter-screen for KCNQ2 potentiator project, cell-based, FluxOR thallium flux, duplicate. shares compounds with KCNQ2 enhance. parental CHO-K1 cells, FluxOR thallium flux fluorescence; zero = vehicle mean+3SD, 100% = vehicle-minus-blank window. activity increase over 3SD of controls, % at 10 µM. actives 43% (n = 1,200). AID 2282, 2010;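 active means signal rise of at least 3 SD above the untreated control mean, in both duplicate wells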;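 further: counter screen of KCNQ2 potentiator hits so any rise reflects channel-independent effects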
KCNQ1 sel pot – human KCNQ1 channel potentiation off-target, confirmation, selectivity assay for KCNQ2 potentiator project, cell-based, CHO, FluxOR thallium flux. shares compounds with KCNQ2 enhance. CHO KCNQ1 stable, FluxOR thallium flux fluorescence; beyond 3SD, as % of vehicle-control signal. actives 28% (n = 1,200). AID 2283, 2010. activation over 3SD threshold, % at 10 µM;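 active means fluorescence ratio rise of at least 3 SD of vehicle wells above their mean, in both replicate wells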
KCNQ2 pot confirm – rat KCNQ2 channel potentiators, confirmation, cell-based, CHO, FluxOR thallium flux, duplicate. shares compounds with KCNQ2 enhance. CHO-KCNQ2 cells, FluxOR thallium flux fluorescence. actives 68% (n = 1,200). AID 2287, 2010. potentiation, less the hit threshold, % at 10 µM;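 active means fluorescence ratio rising 3 SD or more over the vehicle control mean in both replicates, plus primary screen hit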;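 further: peak minus minimum thallium fluorescence divided by baseline after K/Tl stimulus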
Kir2-1 sel – mouse Kir2.1 channel activation off-target, confirmation, selectivity assay for KCNQ2 potentiator project, cell-based, HEK293, FluxOR thallium flux; shares compounds with KCNQ2 enhance; activity over 3SD threshold, % at 10 µM; actives 2% (n = 1,200); HEK293 Kir2.1, FluxOR thallium flux fluorescence; AID 2345, 2010;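 active means fluorescence ratio rise of at least 3 SD above the vehicle-control mean, seen in both replicates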
KCNQ2 W236L MoA – potentiators of retigabine-insensitive KCNQ2 W236L, mechanism study for KCNQ2 potentiator project, cell-based, rat KCNQ2 W236L, CHO, automated patch clamp; actives 10% (n = 940); automated patch clamp current; shares compounds with KCNQ2 enhance; current increase over 3SD of negative controls (%), active compounds read high, % at 25 µM; AID 2558, 2010;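 active means current increase at least 3 SD of the untreated controls above them in both duplicate recordings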
Large screens that a line does not name were inactive (follow-up assays come after a bar, where shown). Hits are enriched below; roughly 1.6% of the tested compounds scored in any of these assays.

CCc1nc(SCC(N)=O)c2c(=O)n(C)c(=O)n(C)c2n1	none
CCOC(=O)c1cnc2c(cnn2C)c1NCCCn1ccnc1	none (no result: KCNQ2 enhance)
COc1ccc(-c2n[nH]c(=S)n2-c2ccc(Br)cc2)cc1OC	none
C=CCSc1nc(N)c(C#N)c(-c2ccc(C)cc2)c1C#N	none (no result: KCNQ2 enhance)
Cc1ccc(-n2nnnc2SCC(=O)Nc2sccc2C#N)cc1	none (no result: KCNQ2 enhance)
COc1ccccc1OCC(=O)NCCNC(=O)COc1ccccc1OC	none (no result: KCNQ2 enhance)
CCCc1ncc(C(O)c2ccccc2OC)n1C (configuration not stated)	none (no result: KCNQ2 enhance)
CN1CCC(N(C)C(=O)CCc2nc3ccccc3n2-c2ccccc2)CC1	none (no result: KCNQ2 enhance)
c1ccc(COc2ccc(CNCc3cccs3)cc2)cc1	none (no result: KCNQ2 enhance) | Kir21 confirm 10.5% | HEK293 ctr 72.0%
c1ccc(C(c2nnnn2Cc2ccco2)N2CCN(c3nc4ccccc4s3)CC2)cc1 (configuration not stated)	none (no result: KCNQ2 enhance)
CC(/C=N/NC(=O)c1ccccc1F)c1ccccc1 (configuration not stated)	none
CCOC(=O)c1sc(NC(=O)C2CC(=O)N(c3ccc(C)cc3)C2)nc1C (configuration not stated)	none (no result: KCNQ2 enhance)
C#C[C@]1(O)CCC2C3CCC4=CC(=O)CC[C@@H]4C3CC[C@@]21C (some centres not stated)	none (no result: KCNQ2 enhance)
CCC(=O)NC(C)C(c1cccs1)N1CCN(c2ccccc2)CC1 (configuration not stated)	none
Cc1ncc([N+](=O)[O-])n1CC(=O)Nc1ccc(F)cc1	none
CC1=C(C)/C(=N\OS(=O)(=O)c2ccccc2)C=CC1=O	KCNQ2 enhance 6.9 | Kir21 confirm 69% | HEK293 ctr inactive | CHO-K1 Tl ctr 17 | KCNQ1 sel pot inactive | KCNQ2 pot confirm 28 | Kir2-1 sel inactive | KCNQ2 W236L MoA 57%
CN1CCN(C(=O)C23CC4CC(C2)CC(c2ccccc2)(C4)C3)CC1	none (no result: KCNQ2 enhance)
O=[N+]([O-])c1cc2c(cc1Br)CCN2	none
COc1ccnc2c1c(=O)n(Cc1ccccc1Cl)c(=O)n2C	none (no result: KCNQ2 enhance)
O=C(Cc1c(F)cccc1Cl)N/N=C/c1cccnc1	none
CC(NC(=O)/C(C#N)=C/c1ccc([N+](=O)[O-])o1)c1ccccc1 (configuration not stated)	none (no result: KCNQ2 enhance) | Kir21 confirm inactive | HEK293 ctr 64%
COC(=O)C(CO)NC(=O)C1CCCN1C(=O)CNC(=O)OCc1ccccc1 (configuration not stated)	none (no result: KCNQ2 enhance)
CCOC(=O)c1nnn(-c2nonc2N)c1CSc1ccc(C)cc1	none | Kir21 confirm 71.0% | HEK293 ctr inactive
Cc1cccc(C)c1OCc1nnc(SCC(=O)Nc2ccc(N3CCOCC3)cc2)o1	none
CO/N=C(/COc1ccc(F)cc1)c1ccc(OC)cc1	none (no result: KCNQ2 enhance)
Cc1c(Cl)cccc1NC(=O)CSc1ncnc2c1cnn2CCc1ccccc1	none (no result: KCNQ2 enhance)
Cc1ccn2c(=O)nc(SCC(=O)NC3CCCC3)nc2c1	none (no result: KCNQ2 enhance)
CC(C)CC(NC(=O)C1CCCCC1)C(=O)NC(C)c1ccccc1 (configuration not stated)	KCNQ2 enhance 18 | Kir21 confirm inactive | HEK293 ctr inactive | CHO-K1 Tl ctr 3.7 | KCNQ1 sel pot inactive | KCNQ2 pot confirm 29 | Kir2-1 sel inactive | KCNQ2 W236L MoA inactive
Nc1nc(CSc2ccccn2)nc(Nc2ccccc2)n1	KCNQ2 enhance 5.53 | Kir21 confirm inactive | HEK293 ctr inactive | CHO-K1 Tl ctr inactive | KCNQ1 sel pot inactive | KCNQ2 pot confirm inactive | Kir2-1 sel inactive
CCOC(=O)C(=NCCCN(C)C)NNc1cc(C(F)(F)F)ccc1Cl	none
COc1ncnc2c1ncn2CC1COC(C)(C)O1 (configuration not stated)	none (no result: KCNQ2 enhance)
CCCCn1c(=N)n(CC(=O)c2ccco2)c2ccccc21	none
O=C(NCC(=O)N1CCN(c2ccccc2O)CC1)c1ccccc1	none
CCOC(=O)c1c(-c2cccs2)csc1NC(=O)c1ccncc1	none
CCOC(=O)C1=NOC2C3CC(C12)C1C(=O)N(CCc2ccc(OC)c(OC)c2)C(=O)C31 (configuration not stated)	none (no result: KCNQ2 enhance)
Cc1cccc(C)c1OCC(O)CN1CCC(CN2C(=O)c3cccc4cccc(c34)C2=O)CC1 (configuration not stated)	KCNQ2 enhance 5.71 | Kir21 confirm inactive | HEK293 ctr inactive | CHO-K1 Tl ctr 49.6 | KCNQ1 sel pot inactive | KCNQ2 pot confirm inactive | Kir2-1 sel inactive
CCc1nnc(NC(=O)c2nc(S(=O)(=O)Cc3ccccc3)ncc2Cl)s1	KCNQ2 enhance 12 | Kir21 confirm inactive | HEK293 ctr inactive | CHO-K1 Tl ctr 97 | KCNQ1 sel pot inactive | KCNQ2 pot confirm 87 | Kir2-1 sel inactive | KCNQ2 W236L MoA 70%
COc1ccccc1CCNCc1ccc(OC)c(OCc2ccccc2)c1	none (no result: KCNQ2 enhance) | Kir21 confirm inactive | HEK293 ctr inactive
Cc1cc(C)c(OCC(=O)N(Cc2ccc(N(C)C)cc2)C2CCS(=O)(=O)C2)c(C)c1 (configuration not stated)	none (no result: KCNQ2 enhance)
COc1ccc(-c2noc(-c3cccnc3)n2)cc1OC	none (no result: KCNQ2 enhance)
Cc1ccc(C)c(NS(=O)(=O)c2c(C)ccc3nsnc23)c1	none (no result: KCNQ2 enhance)
CCC(=O)N(Cc1ccc(S(N)(=O)=O)cc1)C1CC(=O)N(c2ccccc2)C1=O (configuration not stated)	none
Cc1c(O)ccc2c(CC(=O)N[C@@H](Cc3ccc(O)cc3)C(=O)O)cc(=O)oc12	none (no result: KCNQ2 enhance)
CCOC(=O)N(C)S(=O)(=O)c1ccccc1[N+](=O)[O-]	none
Oc1ccc(C=Nc2ccc(N3CCOCC3)cc2)c(O)c1	none (no result: KCNQ2 enhance)

High-throughput results (PubChem)
